A selection: hits, their analogues and other compounds. The true share with any hit is near 1.3%.
gsp agonist: gsp mutant agonism; gsp mutant cells, cAMP HTRF, 30 min; AID 624287; Potency, µM (series often up to 76.9 µM), usual class: activators; 340,000 compounds, 0.13% hits; active = well fitted activation curve with a large enough effect; inconclusive = small, poorly fitted or top-dose-only effect, or another doubt; inactive = no such curve, though single readings can be large or run the other way; cell line not stated here;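 note: phosphodiesterase inhibitor Ro 20-1724 added with compounds to block cAMP breakdown; nearly all actives have a fitted effect of over 60% in size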
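Cells stably selected in G418 were plated at 2000/well, grown 16-24 hr, then given compounds in DMSO with the PDE inhibitor […] (300 uM solution added) for 30 min at 37C; cAMP was read by HTRF.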
pAkt inh: Akt phosphorylation inhibition; 360,000 compounds, 0.32% hits; activity change, % for hits at 50 µM; AID 651550; Neuro2A IGF-stimulated pAkt S473 HTRF, 20 min; stronger effect = lower value; in the data active = activity change below about -80%; inconclusive = mostly about -51% to -80%
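Neuro2A cells (4,500/well, DMEM with 0.5% FBS) were treated with compound at a single 50 µM final concentration, stimulated with 6 nM IGF for 20 min at 37 °C, and lysed. Phospho-Akt Ser473 was read by HTRF as 665/615 ratio ×10^4.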
TSHR antagonist: antagonists of human thyroid stimulating hormone receptor | P16473 | TSHR-expressing cells, TSH-stimulated cAMP HTRF, 2 h; stronger effect = lower value | activity change, negative = inhibition, % at 11.5 µM | 330,000 compounds, 0.2% hits | AID 504810;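 active = activity change below a set negative limit, meaning inhibition stronger than a set level, cut at about -70% in these data; inconclusive = activity change between two set negative limits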
Target sequence (P16473 whole entry, looked up): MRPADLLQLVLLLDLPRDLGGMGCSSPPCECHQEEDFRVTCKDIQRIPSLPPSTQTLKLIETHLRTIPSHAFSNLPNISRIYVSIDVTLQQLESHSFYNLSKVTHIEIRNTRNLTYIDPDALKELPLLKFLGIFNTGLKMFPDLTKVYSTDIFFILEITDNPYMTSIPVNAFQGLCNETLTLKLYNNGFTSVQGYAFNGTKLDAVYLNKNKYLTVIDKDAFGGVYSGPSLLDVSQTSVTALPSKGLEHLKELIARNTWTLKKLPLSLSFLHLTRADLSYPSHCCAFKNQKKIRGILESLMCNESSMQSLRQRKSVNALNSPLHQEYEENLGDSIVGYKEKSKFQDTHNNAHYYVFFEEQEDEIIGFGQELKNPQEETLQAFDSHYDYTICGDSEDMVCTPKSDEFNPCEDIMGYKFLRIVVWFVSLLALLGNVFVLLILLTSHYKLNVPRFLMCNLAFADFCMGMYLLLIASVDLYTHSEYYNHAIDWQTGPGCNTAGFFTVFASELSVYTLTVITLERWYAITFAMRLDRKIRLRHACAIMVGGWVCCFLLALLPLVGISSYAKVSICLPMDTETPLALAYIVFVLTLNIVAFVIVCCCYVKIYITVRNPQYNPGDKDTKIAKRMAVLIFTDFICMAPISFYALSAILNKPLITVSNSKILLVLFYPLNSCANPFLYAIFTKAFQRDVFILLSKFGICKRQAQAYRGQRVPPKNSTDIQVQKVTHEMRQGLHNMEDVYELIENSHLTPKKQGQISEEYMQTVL
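TSHR-expressing cells, 200/well, pre-treated with compound, then stimulated with EC80 TSH (4nM final) for 2 hours at 37 deg C. cAMP measured by competitive HTRF: anti-cAMP cryptate antibody in lysis buffer plus cAMP-d2, read after 30 minutes at room temperature.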
RXFP1 agonist: RXFP1 (human) receptor agonism. Q9HBX9. HEK293T-RXFP1 cAMP TR-FRET, 30 min; response scale: percent of porcine relaxin response, buffer zero. Potency, µM (highest dose often 57.5 µM), most hits filed as activators. 370,000 compounds, 0.3% hits. AID 2676; active = well fitted activation curve with a large enough effect; inconclusive = small, poorly fitted or top-dose-only effect; note: nearly all actives have a fitted effect of over 60% in size
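cAMP rise read by TR-FRET after 30 min, 37C compound exposure (up to 58 uM) in RXFP1-transfected HEK293 cells with Ro 20174 present. EC50 from Hill-equation fits, with 29 nM porcine relaxin as 100% and buffer as basal.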
RXFP1 antagonist: RXFP1 (human) relaxin receptor antagonism; Q9HBX9; HEK293-RXFP1, relaxin-stimulated cAMP HTRF, 30 min; stronger effect = lower value; activity change, negative = inhibition, % at 57.5 µM; 350,000 compounds, 0.59% hits;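 active = activity change of -60% or lower, but not beyond a set lower limit; inconclusive = change between -60% and -40%, or beyond the set limit; inactive = change above -40%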
gsp antag: gsp mutant antagonism. Potency, µM (highest dose often 76.9 µM), hits mostly inhibitors. 340,000 compounds, 0.4% hits. gsp-mutant cells, cAMP HTRF, 30 min; calls by dose curve; cell line not stated here;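 note: intracellular cAMP measured with PDE inhibitor Ro 20-1724 present during compound exposure; nearly all actives have a fitted effect of over 65% in size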
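HTRF cAMP measurement after 30 min RT detection following 30 min, 37C compound treatment alongside […] (added as 300 uM solution) in G418-selected cells seeded at 2000/well and grown 16–24 h.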
Of the large screens only hits and unclear results are named; the others gave an inactive call.

Cc1ccc(CN(Cc2cc3cc(C)ccc3[nH]c2=O)C(=O)N2CCOCC2)cc1	pAkt inh -106%
COc1cccc(N2CCN(C(=O)CCCCCNc3nc(=S)[nH]c4ccccc34)CC2)c1	RXFP1 antagonist -89.8, gsp antag inconclusive
CC1CC(C)CN(S(=O)(=O)c2ccc(C(=O)Nc3nnc(-c4cccs4)o3)cc2)C1 (stereo unspecified)	gsp antag inconclusive
C[C@@H]1Cn2cnc(C(=O)NCc3ccc(CNC(=O)OC(C)(C)C)cc3)c2C(=O)N1	none (no result: TSHR antagonist, RXFP1 agonist, gsp antag)
C[C@H](NC(=O)c1nc[nH]c1C(=O)NCc1ccccc1)C(=O)OCc1ccccc1	gsp antag 11µM (no result: RXFP1 antagonist)
O=C(O)c1ccccc1C(=O)c1ccc(N2CCOCC2)c([N+](=O)[O-])c1	RXFP1 antagonist -69
CC1OC(CC(=O)O)CC2=C1C(=O)c1c(O)cccc1C2=O (stereo unspecified)	RXFP1 antagonist -62.8, gsp antag inconclusive (no result: TSHR antagonist, RXFP1 agonist)
CC[C@H](C)[C@H]1CNC(=S)N1CC1CCN(CCCCc2ccccc2)CC1	none (no result: gsp agonist, TSHR antagonist, RXFP1 agonist, RXFP1 antagonist)
CCNC(=O)c1ccccc1NC(=O)c1cccc(S(=O)(=O)N2CCC(C)CC2)c1	pAkt inh -100.8%
CCc1ccccc1NS(=O)(=O)c1cc2c(cc1C)n(C)c(=O)c(=O)n2C	none (no result: RXFP1 antagonist)
CCC(Sc1ccc2nnc(-c3cccnc3)n2n1)C(=O)O (stereo unspecified)	gsp agonist 2.5µM, RXFP1 agonist 14µM (no result: RXFP1 antagonist)
CC(C)OC(=O)N(C)C[C@@H]1OCc2cnnn2CCCC(=O)N([C@H](C)CO)C[C@H]1C	none (no result: TSHR antagonist, RXFP1 agonist, gsp antag)
CCOC(=O)C1CCCN(C(=O)c2ccc3c(c2)N(Cc2ccccc2)C(=O)c2ccccc2S3=O)C1 (stereo unspecified)	gsp antag 8.91µM
C=CCN(CC=C)Cc1ccc(C(=O)OC)o1	pAkt inh -109.7%
O=C(Cc1cccc2ccccc12)N/N=C/c1ccc(Sc2nc3ccccc3s2)o1	pAkt inh -112%
O=C(COc1ccc(S(=O)(=O)NCc2ccccc2)cc1)NCc1cccnc1	none
CS(=O)(=O)N1CCN(c2ccccc2NC(=O)Nc2cccc(Cl)c2)CC1	gsp antag inconclusive
O=C(Nc1ccccc1)Nc1cccc(Cl)c1	gsp antag 32µM
CCc1ccc(CNC(=O)c2cc3n(n2)CCCN(Cc2ccccc2)C3=O)cc1	none (no result: gsp agonist, pAkt inh, TSHR antagonist, gsp antag)
O=C(/C=C/c1ccc2c(c1)OCO2)Nc1nc(-c2ccccc2)cs1	TSHR antagonist -79.3
CC(C)CC(C(=O)O)C(C)CC(=O)Nc1ccn(-c2ccccc2)n1 (stereo unspecified)	pAkt inh -108%
CCOC(=O)CCCCC(=O)c1[nH]c(=O)[nH]c1CSc1nc(C)cc(C)n1	gsp agonist inconclusive
CCC(C)(C(=O)NC1CCCCC1)N(C(=O)CNC(C)=O)c1c(C)n(C)n(-c2ccccc2)c1=O (stereo unspecified)	gsp agonist inconclusive, pAkt inh -131%
Cc1nnsc1-c1nnc(SCC(=O)c2ccc(F)cc2)n1C1CC1	none
O=C(NCc1ccc(Cl)cc1)C1CCCN(c2nc3ccccc3n3cccc23)C1 (stereo unspecified)	RXFP1 antagonist -64 (no result: gsp agonist, pAkt inh, TSHR antagonist, gsp antag)
CCn1c(=O)c(CCC(=O)N2CCN(c3ccccn3)CC2)c(C)c2c(C)nn(-c3cccc(C)c3)c21	RXFP1 antagonist -103 (no result: pAkt inh)
O=C(Cn1cc(/C=C\[N+](=O)[O-])c2ccccc21)Nc1ccccc1	RXFP1 antagonist -105
Cc1csc(=O)n1CCC(=O)OCC(=O)Nc1ccc(S(N)(=O)=O)cc1	gsp agonist inconclusive
COn1c(-c2ccc(Cl)cc2)nc2ncccc21	none
CCOc1ccccc1C(=O)NCc1nc2cccnc2n1Cc1ccc(C)cc1	none (no result: gsp agonist, pAkt inh, TSHR antagonist, gsp antag)
COc1ccc(CNC(=O)CCCn2c(=S)[nH]c3cc4c(cc3c2=O)OCO4)cc1	gsp agonist inconclusive, RXFP1 agonist inconclusive, RXFP1 antagonist inconclusive
O=C(N/N=C1\CCCCc2ccccc21)c1ccccn1	RXFP1 antagonist -65
CCOc1ccc(/C=N/NC(=O)c2ccc(O)cc2)cc1CN1CC2CC(C1)c1cccc(=O)n1C2 (stereo unspecified)	gsp antag 39.8µM (no result: gsp agonist, RXFP1 antagonist)
CCOc1ccc(NC(=O)C2CC(C)=C(C)CC2C(=O)O)cc1 (stereo unspecified)	pAkt inh -119%
Cc1ccc(C(=O)NC2CCCCCC2)o1	gsp agonist inconclusive, pAkt inh -140%
O=C(COc1cccc2ccccc12)N/N=C/c1ccc(Sc2nc3ccccc3s2)o1	none
COc1ccc(CN2C(=O)c3cccnc3C2=O)cc1S(=O)(=O)N1CCCC(C)C1 (stereo unspecified)	gsp agonist 7.9µM, RXFP1 agonist 7.9µM
COc1ccc(Cl)cc1NC(=O)c1nnn(CC(=O)Nc2ccc(C)c(C)c2)c1N	none
COc1ccc(-c2sc3ccccc3c2/C=C/c2ccc(OC)c(OC)c2)cc1	gsp agonist inconclusive (no result: RXFP1 agonist, RXFP1 antagonist)
CC(C)(C)C(=O)Nc1scc(-c2ccc(-c3ccccc3)cc2)c1C(=O)O	gsp antag 35.5µM
Oc1ccc(COC2CCCC2)c2cccnc12	none (no result: gsp agonist, pAkt inh, RXFP1 antagonist, gsp antag)
CCOC(=O)c1cc(-c2ccccc2)n(CCC(=O)NCCc2cccc(C)c2)c1C	none (no result: gsp agonist, pAkt inh, TSHR antagonist, gsp antag)
COc1ccccc1NC(=O)Cn1c(=O)n(CCCCCC(=O)NCc2ccccc2)c(=O)c2sccc21	RXFP1 agonist inconclusive (no result: gsp agonist, pAkt inh, TSHR antagonist, gsp antag)
CCCCC(CC)CNC(=O)CC(C)OC(=O)CCC(=O)O (stereo unspecified)	none (no result: gsp agonist, pAkt inh, TSHR antagonist, RXFP1 agonist, gsp antag)
Cc1ccc(C)c(S(=O)(=O)NCc2ccc3c(c2)OCO3)c1	none
COC(=O)c1ccc(CSc2nnc(NC(=O)c3cc4c(s3)CCCC4)s2)cc1	none
Cn1nc(CC(=O)Nc2ccc3c(c2)CCC3)c2ccccc2c1=O	pAkt inh -126%
CS(=O)(=O)Nc1ccc(C2=NN(C(=O)c3ccco3)C(c3cccc(F)c3)C2)cc1 (stereo unspecified)	gsp antag inconclusive
COc1ccccc1N(C(=O)CCl)c1cn(C(C)=O)c2ccccc12	none
Cc1ccc(C(O)c2ncc(-c3ccc4ccccc4c3)[nH]2)c(C)c1 (stereo unspecified)	none (no result: gsp agonist, TSHR antagonist, RXFP1 agonist, RXFP1 antagonist, gsp antag)
COc1ccccc1NC(=O)c1nc(S(=O)(=O)Cc2ccccc2)ncc1Cl	TSHR antagonist -78, RXFP1 antagonist inconclusive
COc1ccc(S(=O)(=O)N2CCCCC2)cc1NC(=O)CSc1ncnc2ccccc12	gsp agonist 20µM, RXFP1 agonist inconclusive (no result: RXFP1 antagonist)
COc1ccccc1NC(=O)c1cccc(N2C(=O)C3C4C=CC(C4)C3C2=O)c1 (stereo unspecified)	gsp agonist inconclusive, RXFP1 antagonist -77
O=C(O)c1ccccc1C(=O)c1ccc(N2CCCC2)c([N+](=O)[O-])c1	none
O=C(Cn1c(=O)c2cccn2c2ccccc21)NCCCN1CCCCC1	none
Cc1cc(F)ccc1NC(=O)c1cc(S(=O)(=O)N2CCOCC2)cn1C	gsp agonist inconclusive
CN(C)/C=C/c1oc2ccc(O)cc2c1[N+](=O)[O-]	gsp antag 28.2µM
